Compound activity from PubChem BioAssay.
This is a sample that favours compounds with a hit; in the whole collection about 6.8% have one here.
T cruzi growth-1 = T. cruzi intracellular proliferation inhibitors, primary screen, cell-based, beta-gal Tulahuen parasites, NIH3T3 host, luminescence | T. cruzi beta-gal in NIH3T3, GalScreen luminescence, 90 h | inhibition, % at 8.34 µM | 77,000 tested, 5.9% active | AID 624255, 2012;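 active = mean inhibition above about 93%, with at least 55% of replicates each passing it, limit read from the data, passing the limit was not always enough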
C diff HTS = C. difficile growth inhibitors, primary screen, HTS; Clostridium difficile clinical isolate growth, OD600, 24 h; stronger effect = lower value; growth activity, negative = inhibition, % at 16 µg/mL (by protocol); 86,000 tested, 0.25% active;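 active = mean growth activity at or below -80% and every replicate also at or below -80%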;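 note: 0% = DMSO wells and -100% = levofloxacin 16 µg/mL wells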
Pf Dd2 growth = P. falciparum Dd2 growth inhibitors, primary screen, SYBR Green fluorescence, single dose replicates. 94,000 tested, 2.3% active. 72 h; stronger effect = lower value. activity change, % at 10 µM. AID 1159554, 2015; in the data active = activity change below about -80%
T cruzi growth-2 = T. cruzi intracellular proliferation inhibitors, confirmation, cell-based, NIH3T3 host, beta-gal parasite, luminescence, cherry-pick | 5,600 tested, 72% active | T. cruzi beta-gal in NIH3T3, GalScreen luminescence, 90 h | inhibition, % at 8.35 µM | shares compounds with T cruzi growth-1;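 active = mean replicate inhibition above about 95% and at least 55% of replicates individually reaching it, limit read from the data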
T cruzi growth-3 = inhibitors of intracellular T. cruzi replication, confirmation, NIH3T3 host cells, beta-gal parasites, cherry-pick, set 2; shares compounds with T cruzi growth-1; AID 651740, 2012; 5,600 tested, 21% active; T. cruzi beta-gal in NIH3T3, GalScreen luminescence, 90 h; inhibition, % at 2.09 µM;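 active = mean inhibition above about 95%, with at least 55% of replicates also reaching it, limit read from the data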;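 note: plate controls were neutral control median for no effect and positive control median for full effect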
3T3 cytotox = cytotoxicity in mouse NIH/3T3 fibroblasts, confirmation, cytotoxicity control for T. cruzi proliferation inhibitor project, cell-based, cherry-pick, single point; NIH/3T3 viability, CellTiter-Glo ATP luminescence, 90 h; 5,600 tested, 14% active; AID 651742, 2012; shares compounds with T cruzi growth-1; cytotoxicity (signal decrease), % at 8.35 µM;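 active = mean signal decrease across replicates above about 35% based on untreated-well scatter, with enough replicates individually passing, limit read from the data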;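 note: 0% = median of neutral control wells and 100% = median of positive control wells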
3T3 cytotox 2 = NIH/3T3 fibroblast cytotoxicity, confirmation, cytotoxicity control, cell-based, cherry-pick, single point, set 2 | shares compounds with T cruzi growth-1 | NIH/3T3 viability, CellTiter-Glo ATP luminescence, 90 h | inhibition, % at 24.9 µM | 5,600 tested, 56% active | AID 651744, 2012;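 active = mean loss of cell viability signal at or above a set limit, and enough replicates individually reaching it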;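 note: 0% = median of neutral control wells and 100% = median of positive control wells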
* hit, by the source's call; ? = inconclusive; . = no result given.

SMILES | T cruzi growth-1 | C diff HTS | Pf Dd2 growth | T cruzi growth-2 | T cruzi growth-3 | 3T3 cytotox | 3T3 cytotox 2
C[C@H](CO)N1C[C@H](C)[C@@H](CN(C)Cc2ccc(C(F)(F)F)cc2)OCCCC[C@H](C)Oc2ccc(NC(=O)Nc3ccc(F)cc3)cc2C1=O | ? | . | -10.9 | 94.6 | 110.0* | 10.1 | 12.9
COc1ccc2c3c([nH]c2c1)[C@@H](CO)NCC31CCN(C(=O)Nc2ccc(F)cc2)CC1 | . | 29.5 | -17.2 | . | . | . | .
O=C(NC1CCCCC1)N1CC(=O)N2[C@H](CO)[C@@H](c3ccc(-c4cccnc4)cc3)[C@@H]2C1 | . | -7.3 | -12.2 | . | . | . | .
C[C@@H]1CN([C@H](C)CO)S(=O)(=O)c2ccc(-c3cncnc3)cc2O[C@@H]1CN(C)Cc1ccncc1 | 16.9 | 4.6 | 7.1 | . | . | . | .
C[C@H](CO)N1C[C@H](C)[C@H](CN(C)C(=O)C2CC2)OCc2ccccc2-c2c(n(C)c3ccccc23)C1=O | ? | 2.1 | -22.1 | 70.4 | 18.9 | 3.0 | 38.4*
COCC(=O)N1CCCCN2[C@H](CO)[C@@H](c3ccc(-c4ccc(OC)cc4)cc3)[C@H]2C1 | 97.0* | 0.1 | 26.6 | 32.2 | 17.5 | 5.2 | 10.2
CCCC#Cc1ccc2c(c1)O[C@H](CN(C)C(=O)Nc1ccccc1F)[C@H](C)CN([C@H](C)CO)S2(=O)=O | . | 12.6 | -60.2 | . | . | . | .
O=C(CCN1CCCCC1)N[C@H]1CC[C@@H](CCn2cc(-c3ccccc3)nn2)O[C@@H]1CO | 19.4 | 2.2 | -6.4 | . | . | . | .
COCC(=O)N1CC[C@H]2[C@H](CO)Nc3ccc(-c4ccc(C#N)cc4)cc3[C@H]21 | 73.8 | -2.6 | -22.0 | . | . | . | .
COc1ccc(-c2ccccc2[C@@H]2[C@@H](CO)N(C(=O)C3CC3)[C@H]2C#N)cc1 | . | 2.7 | 10.7 | . | . | . | .
Cc1ccc(S(=O)(=O)Nc2ccc3c(c2)C(=O)N([C@@H](C)CO)C[C@H](C)[C@H](CN(C)Cc2ccc(C(F)(F)F)cc2)O3)cc1 | 99.3* | . | -6.0 | 102.8* | 100.4* | 10.4 | 99.1*
CC(C)CC#Cc1ccc2c(c1)O[C@@H](CN(C)C(=O)Cc1ccccc1)[C@@H](C)CN([C@@H](C)CO)S2(=O)=O | 125.8* | 19.7 | -42.5 | 103.0* | 69.3 | -0.1 | 104.3*
N#Cc1cccc(-c2ccc([C@H]3[C@H]4CN(C(=O)Nc5ccccc5)CCCCN4[C@H]3CO)cc2)c1 | 57.2 | 8.6 | 12.7 | . | . | . | .
CO[C@@H](CN(C)C(=O)Nc1ccc(Cl)cc1)[C@@H](C)CN(Cc1ccccc1Cl)[C@H](C)CO | 111.5* | . | -46.0 | 106.2* | 64.0 | 28.2 | 31.2*
COc1ccccc1NC(=O)Nc1ccc2c(c1)OC[C@H](C)NC[C@@H](C)[C@H](OC)CN(C)C2=O | -11.3 | . | 17.5 | . | . | . | .
C[C@@H]1CN([C@@H](C)CO)C(=O)c2cccc(NC(=O)CCCCCC(=O)Nc3ccccc3N)c2O[C@H]1CN(C)S(=O)(=O)c1ccc(Cl)cc1 | 95.4* | -3.5 | -72.8 | 90.8 | 57.0 | -39.9 | -11.8
C[C@H](CO)N1C[C@H](C)[C@H](CN(C)S(=O)(=O)c2ccccc2)OCCCC[C@H](C)Oc2ccc(NC(=O)Nc3ccc(C(F)(F)F)cc3)cc2C1=O | 104.1* | 5.7 | -56.6 | 105.2* | 109.0* | 1.5 | 22.6
C[C@H](CO)N1C[C@H](C)[C@H](CN(C)C(=O)Nc2cccc3ccccc23)Oc2c(NC(=O)Nc3ccc(C(F)(F)F)cc3)cccc2C1=O | 89.3 | -36.2 | -16.2 | . | . | . | .
C[C@@H]1CN([C@H](C)CO)C(=O)c2c(c3ccccc3n2C)-c2ccccc2CO[C@H]1CN(C)S(C)(=O)=O | 12.8 | . | 9.4 | . | . | . | .
COc1ccccc1C#Cc1cnc2c(c1)C(=O)N([C@@H](C)CO)C[C@H](C)[C@H](CN(C)C)O2 | 74.9 | 5.6 | -25.1 | . | . | . | .
CCC(=O)N1C[C@@H](C)[C@H](OC)CN(C)C(=O)c2ccc(NC(=O)c3cc(C)on3)cc2OC[C@@H]1C | -16.2 | 1.0 | 14.8 | . | . | . | .
C[C@H](NC(=O)C[C@H]1CC[C@H]2[C@@H](COC[C@@H](O)CN2C(=O)Nc2cc(Cl)cc(Cl)c2)O1)c1ccccc1 | 40.3 | . | 2.1 | . | . | . | .
CC(=O)N(C)C[C@H]1Oc2cc(C#Cc3ccccn3)ccc2S(=O)(=O)N([C@H](C)CO)C[C@@H]1C | -4.8 | -2.0 | 24.2 | . | . | . | .
COc1ccc(NC(=O)Nc2ccc3c(c2)C(=O)N([C@H](C)CO)C[C@@H](C)[C@H](CN(C)S(=O)(=O)c2ccc(Cl)cc2)OCCCC[C@@H](C)O3)cc1 | 115.2* | 5.3 | -76.7 | 104.5* | 101.1* | -5.4 | 17.9
CN(C)C(=O)c1cccc(-c2ccc3c(c2)[C@H]2[C@H](CCN2C(=O)c2ccccc2F)[C@H](CO)N3)c1 | 99.3* | 9.3 | -9.7 | 103.4* | 83.3 | -6.6 | 15.1
SMILES | T cruzi growth-1 | C diff HTS | Pf Dd2 growth | T cruzi growth-2 | T cruzi growth-3 | 3T3 cytotox | 3T3 cytotox 2
CC=Cc1ccc2n(c1=O)C[C@H]1[C@H](CO)[C@@H](C(=O)Nc3ccc(-c4ccccc4)cc3)N(C)[C@@H]21 (mixture of isomers) | 90.1 | 18.5 | . | . | . | . | .
C[C@H]1CN([C@@H](C)CO)S(=O)(=O)c2ccc(C#Cc3ccccc3)cc2O[C@H]1CN(C)CC1CC1 | 117.1* | 16.7 | -82.8* | 102.8* | 52.0 | 33.7 | 105.4*
C[C@@H]1CN([C@@H](C)CO)C(=O)c2cc(-c3ccncc3)cnc2O[C@H]1CN(C)C | -71.4 | -1.6 | 10.6 | . | . | . | .
Cc1ccc(S(=O)(=O)N(C)C[C@@H]2OCCCC[C@H](C)Oc3ccc(NC(=O)Nc4ccc(C(F)(F)F)cc4)cc3C(=O)N([C@@H](C)CO)C[C@H]2C)cc1 | . | -1.4 | -61.2 | . | . | . | .
C[C@@H]1CN([C@@H](C)CO)C(=O)c2cc(NS(=O)(=O)c3ccc(F)cc3)ccc2O[C@@H](C)CCCCO[C@@H]1CN(C)S(=O)(=O)c1cn(C)cn1 | 18.9 | 3.2 | -49.9 | . | . | . | .
CN1CCN(C(=O)C[C@@H]2CC[C@@H]3[C@H](COC[C@H](O)CN3C(=O)C3CCCC3)O2)CC1 | 28.3 | . | 9.8 | . | . | . | .
CC1C=NC(S(=O)(=O)N2CC[C@@H]3[C@H]2c2cc(-c4ccc(F)cc4)ccc2N(C)[C@H]3CO)=N1 (stereo partly specified) | 72.1 | 10.6 | -5.5 | . | . | . | .
COc1cccc(-c2ccc([C@H]3[C@H](CO)N4CCCCN(Cc5cncnc5)C[C@@H]34)cc2)c1 | 89.4 | -8.8 | 15.2 | . | . | . | .
